Data on eight sequences can be found in paper PMC4081100, “A DNA-binding-site landscape and regulatory network analysis for NAC transcription factors in Arabidopsis thaliana”.

Holding throughout (assay): universal protein binding microarray (PBM); transcription factors of Arabidopsis thaliana; high values mean tight binding
One assay concerns the target T1, GST-ANAC092(1-176) (Arabidopsis thaliana, UniProt Q9FKA0 1-176).
T1 sequence: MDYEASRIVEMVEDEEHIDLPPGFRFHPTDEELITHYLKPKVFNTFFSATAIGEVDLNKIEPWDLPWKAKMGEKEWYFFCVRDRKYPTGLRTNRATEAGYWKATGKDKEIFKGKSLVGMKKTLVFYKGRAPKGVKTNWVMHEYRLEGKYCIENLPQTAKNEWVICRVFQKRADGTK
The settings on record: protein: recombinant; tags: GST; chain copies: 2; dsDNA, one strand shown. In outline:
(§1)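 Binding is expressed as the normalised enrichment score (E-score). Proteins carrying a GST tag, whether NAC-domain, full-length or DNA-binding-domain forms, were induced in cells, and zinc acetate was added for zinc-finger proteins. After purification on glutathione–Sepharose 4B and quantification by A280 or anti-GST western blot, each was applied in duplicate at 200 to 500 nM final to custom all-10-mer Agilent 4 × 180K arrays made double-stranded by primer extension. Gapped and ungapped 8-mers were scored.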

The next assay deals with T2, GST-ANAC019 NAC domain (Arabidopsis thaliana, UniProt Q9C932 14-162).
T2 sequence: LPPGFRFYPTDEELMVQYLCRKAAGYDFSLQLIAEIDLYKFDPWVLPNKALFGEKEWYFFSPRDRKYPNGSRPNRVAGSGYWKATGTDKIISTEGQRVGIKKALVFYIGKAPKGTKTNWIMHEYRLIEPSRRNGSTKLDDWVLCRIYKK
The settings on record: protein: recombinant; tags: GST; chain copies: 2; dsDNA, one strand shown. In a few lines: as §1

A further assay has as its target T3, GST-ATAF1 NAC domain (Arabidopsis thaliana, UniProt Q39013 7-158).
T3 sequence: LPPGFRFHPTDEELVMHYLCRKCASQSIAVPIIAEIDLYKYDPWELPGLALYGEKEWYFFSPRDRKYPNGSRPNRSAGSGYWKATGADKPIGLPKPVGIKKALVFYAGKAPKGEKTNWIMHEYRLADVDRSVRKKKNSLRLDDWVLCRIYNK
The settings on record: protein: recombinant; tags: GST; chain copies: 2; dsDNA, one strand shown. In a few lines: as §1

The target in assay [1] is T4, GST-ANAC092(1-285) full length (Arabidopsis thaliana, UniProt Q9FKA0 1-285).
T4 sequence: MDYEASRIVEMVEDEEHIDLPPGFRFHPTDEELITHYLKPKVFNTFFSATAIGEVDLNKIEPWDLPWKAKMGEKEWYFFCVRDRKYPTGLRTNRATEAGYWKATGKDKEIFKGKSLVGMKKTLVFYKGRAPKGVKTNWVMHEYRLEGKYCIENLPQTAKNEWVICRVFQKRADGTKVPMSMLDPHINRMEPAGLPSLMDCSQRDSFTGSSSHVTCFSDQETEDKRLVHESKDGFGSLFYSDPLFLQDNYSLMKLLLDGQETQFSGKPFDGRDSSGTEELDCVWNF
The settings on record: protein: recombinant; tags: GST; chain copies: 2; dsDNA, one strand shown. In outline: as §1

A further assay deals with T5, GST-NAP(1-166) (Arabidopsis thaliana, UniProt O49255 1-166).
T5 sequence: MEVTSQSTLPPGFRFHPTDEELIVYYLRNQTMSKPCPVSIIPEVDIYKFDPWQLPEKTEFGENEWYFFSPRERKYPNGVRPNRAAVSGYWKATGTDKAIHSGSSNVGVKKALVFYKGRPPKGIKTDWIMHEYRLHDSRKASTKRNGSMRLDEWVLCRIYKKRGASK
The conditions noted are these: protein: recombinant; tags: GST; chain copies: 2; dsDNA, one strand shown. In outline:
as §1

The next assay deals with T6, GST-NST2(1-184) (Arabidopsis thaliana, UniProt Q9M274 1-184).
T6 sequence: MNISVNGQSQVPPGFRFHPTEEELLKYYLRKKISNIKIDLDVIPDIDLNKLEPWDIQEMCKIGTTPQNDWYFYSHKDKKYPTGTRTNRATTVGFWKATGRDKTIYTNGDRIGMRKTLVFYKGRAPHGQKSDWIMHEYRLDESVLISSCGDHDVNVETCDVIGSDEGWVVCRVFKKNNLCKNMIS
The settings on record: protein: recombinant; tags: GST; chain copies: 2; dsDNA, one strand shown. In a few lines:
as §1

For another assay, the target named is T7, GST-SND1(1-203) (Arabidopsis thaliana, UniProt Q9LPI7 1-203).
T7 sequence: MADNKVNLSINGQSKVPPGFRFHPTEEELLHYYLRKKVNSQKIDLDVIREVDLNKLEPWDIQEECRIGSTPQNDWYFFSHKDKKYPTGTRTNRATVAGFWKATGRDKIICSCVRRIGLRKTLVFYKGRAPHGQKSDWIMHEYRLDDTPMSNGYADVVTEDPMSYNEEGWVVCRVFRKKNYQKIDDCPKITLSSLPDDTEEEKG
The settings on record: protein: recombinant; tags: GST; chain copies: 2; dsDNA, one strand shown. In outline:
as §1

The target in a further assay is T8, GST-VND3 NAC domain (Arabidopsis thaliana, UniProt Q9FH59 12-162).
T8 sequence: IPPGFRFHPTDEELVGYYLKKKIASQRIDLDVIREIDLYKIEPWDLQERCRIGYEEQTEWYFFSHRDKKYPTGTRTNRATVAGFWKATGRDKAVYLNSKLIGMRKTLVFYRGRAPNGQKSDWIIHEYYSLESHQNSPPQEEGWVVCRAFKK
The conditions noted are these: protein: recombinant; tags: GST; chain copies: 2; dsDNA, one strand shown. In a few lines:
as §1

In another assay the target is T9, GST-VND7 NAC domain (Arabidopsis thaliana, UniProt Q9C8W9 9-158).
T9 sequence: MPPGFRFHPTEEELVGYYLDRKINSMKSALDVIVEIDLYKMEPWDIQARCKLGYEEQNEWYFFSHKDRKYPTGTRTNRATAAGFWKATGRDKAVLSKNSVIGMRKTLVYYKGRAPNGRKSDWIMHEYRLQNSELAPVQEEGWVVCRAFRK
The conditions noted are these: protein: recombinant; tags: GST; chain copies: 2; dsDNA, one strand shown. In outline: as §1

Another assay has as its target T10, GST-ANAC055(1-171) (Arabidopsis thaliana, UniProt Q9LDY8 1-171).
T10 sequence: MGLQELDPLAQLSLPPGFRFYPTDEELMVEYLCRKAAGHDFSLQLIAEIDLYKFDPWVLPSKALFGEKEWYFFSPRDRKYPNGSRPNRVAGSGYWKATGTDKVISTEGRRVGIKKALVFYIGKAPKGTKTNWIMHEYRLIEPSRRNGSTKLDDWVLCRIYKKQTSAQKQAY
The conditions noted are these: protein: recombinant; tags: GST; chain copies: 2; dsDNA, one strand shown. In outline:
as §1

In a further assay the target is T11, GST-NTL8 NAC domain (Arabidopsis thaliana, UniProt Q9XIN7 14-156).
T11 sequence: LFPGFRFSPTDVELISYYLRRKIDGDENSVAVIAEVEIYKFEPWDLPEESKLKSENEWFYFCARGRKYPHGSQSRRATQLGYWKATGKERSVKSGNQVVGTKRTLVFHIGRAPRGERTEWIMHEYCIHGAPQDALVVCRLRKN
The settings on record: protein: recombinant; tags: GST; chain copies: 2; dsDNA, one strand shown. In outline:
as §1

Another assay concerns the target GST-WRKY1(266-371) (Arabidopsis thaliana, UniProt Q9SI37 266-371). The conditions noted are these: protein: recombinant; tags: GST; dsDNA, one strand shown. In outline: as §1

GST-WRKY1(266-371), sequence (Q9SI37 266-371): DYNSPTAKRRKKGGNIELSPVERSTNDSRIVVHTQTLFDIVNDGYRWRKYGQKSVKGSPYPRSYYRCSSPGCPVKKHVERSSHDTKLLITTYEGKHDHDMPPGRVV

As to ACGCTACC, the binding signal with GST-ANAC092(1-176) turned out to be 0.455 E-score; with GST-ANAC019 NAC domain, 0.118 E-score; with GST-ATAF1 NAC domain, 0.144 E-score; in [1], 0.48 E-score; in the assay with GST-NAP(1-166), 0.0969 E-score; with GST-NST2(1-184) it was 0.34 E-score. In addition, the binding signal with GST-SND1(1-203) turned out to be 0.475 E-score; with GST-VND3 NAC domain, 0.0872 E-score; with GST-VND7 NAC domain it was 0.181 E-score.
ATACGCCA: the binding signal was found to be 0.455 E-score with GST-ANAC092(1-176); 0.22 E-score with GST-ANAC055(1-171); 0.331 E-score with GST-ATAF1 NAC domain; 0.455 E-score in [1]; 0.201 E-score in the assay with GST-NAP(1-166); 0.283 E-score in the assay with GST-NST2(1-184). In addition, the binding signal with GST-NTL8 NAC domain stood at 0.0758 E-score; with GST-SND1(1-203) it was 0.398 E-score; with GST-VND3 NAC domain, 0.192 E-score; with GST-VND7 NAC domain, 0.247 E-score.
Turning to ATGGCGTA, the binding signal with GST-ANAC092(1-176) came out at 0.393 E-score; with GST-ATAF1 NAC domain, 0.185 E-score; in assay [1], 0.426 E-score; with GST-NAP(1-166), 0.184 E-score; in the assay with GST-NST2(1-184), 0.299 E-score; with GST-SND1(1-203), 0.452 E-score. Besides, the binding signal amounted to 0.149 E-score in the assay with GST-VND3 NAC domain and 0.192 E-score in the assay with GST-VND7 NAC domain.
As for CAGTCAAC, the binding signal in the assay with GST-ANAC092(1-176) is 0.0753 E-score; with GST-ATAF1 NAC domain, 0.084 E-score; with GST-SND1(1-203), 0.0832 E-score; with GST-VND3 NAC domain, 0.0605 E-score; with GST-WRKY1(266-371), 0.491 E-score.
For GACACGGC, the binding signal in the assay with GST-ANAC092(1-176) was 0.235 E-score; with GST-ANAC019 NAC domain it was 0.42 E-score; with GST-ANAC055(1-171), 0.351 E-score; with GST-ATAF1 NAC domain, 0.278 E-score; in assay [1], 0.387 E-score; in the assay with GST-NAP(1-166) it was 0.237 E-score. For the same sequence, the binding signal with GST-NTL8 NAC domain is 0.0582 E-score; with GST-SND1(1-203), 0.116 E-score; with GST-VND3 NAC domain, 0.328 E-score; with GST-VND7 NAC domain, 0.348 E-score.
In the case of TTGACCAA, the binding signal with GST-ANAC092(1-176) was determined as 0.232 E-score; in the assay with GST-ANAC019 NAC domain it was 0.063 E-score; in the assay with GST-ANAC055(1-171), 0.0923 E-score; with GST-ATAF1 NAC domain, 0.066 E-score; in assay [1] it was 0.226 E-score; with GST-SND1(1-203) it was 0.0845 E-score. Moreover, the results for the binding signal in the assay with GST-VND3 NAC domain and with GST-WRKY1(266-371) were 0.0958 E-score and 0.491 E-score, respectively.
Turning to ACACGGCA, the binding signal with GST-ANAC092(1-176) came out at 0.481 E-score; with GST-ANAC019 NAC domain, 0.485 E-score; with GST-ANAC055(1-171), 0.479 E-score; with GST-ATAF1 NAC domain it was 0.446 E-score; in assay [1], 0.481 E-score; in the assay with GST-NAP(1-166), 0.457 E-score. The binding signal was found to be 0.245 E-score with GST-NST2(1-184); 0.0652 E-score with GST-NTL8 NAC domain; 0.148 E-score with GST-SND1(1-203); 0.463 E-score with GST-VND3 NAC domain; 0.481 E-score with GST-VND7 NAC domain.
Take CTTTACGC: the binding signal with GST-ANAC092(1-176) amounted to 0.294 E-score; in the assay with GST-ANAC019 NAC domain, 0.0905 E-score; in assay [1], 0.302 E-score; with GST-NAP(1-166) it was 0.081 E-score; with GST-NST2(1-184), 0.193 E-score; with GST-SND1(1-203), 0.408 E-score. The binding signal was 0.0839 E-score in the assay with GST-VND3 NAC domain and 0.137 E-score with GST-VND7 NAC domain.
